Assay results published in PubChem BioAssay (NCI).
Compounds without any hit were thinned out: in the full panel of roughly 83,000, 20% have a hit.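 Interpretation: 100, growth as untreated; towards 0, rising growth inhibition; 0, no net growth; 0 to -100, cell death. Compounds scoring below 10 were considered active.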 Values without a mark were called inactive. The source made the active and inactive calls.

What follows are compounds tested on KM12 colon (assay: NCI-60 one-dose screen, 48 h (100 = growth as untreated, 0 = no growth, -100 = all killed)). Conditions: 10 µM unless noted.

Row | SMILES | growth
1 | COc1cc(C2CC(c3ccc(C)cc3)=NN2C(C)=O)ccc1Oc1ccnc2cc(Cl)ccc12 (stereo unspecified) | 85.3%
2 | O=c1c(O)cccn1CCCNCCCN(CCCn1cccc(O)c1=O)CCCn1cccc(O)c1=O | 106%
3 | CCCCCCCCSc1ncnc2c1ncn2CO | 88.2%
4 | O=C1Cc2cc(CCN3CCN(CCOCCO)CC3)c(Cl)cc2N1Cc1ccc(-c2ccccc2-c2nn[nH]n2)cc1 | 85.2%
5 | COC(=O)c1ccc2c(c1)nc(-c1ccc(O)c(OC)c1)n2-c1cc(C(C)(C)C)[nH]n1 | 96.9%
6 | COc1cc(/C=C/c2nnc(-c3cc(-c4ccccc4)n[nH]3)o2)cc(OC)c1OC | 103%
7 | CCOC(=O)c1c2c(c(C)n1Cc1ccc(OC)cc1)-c1nc(N)ncc1CC2 | 109%
8 | O=C(Nc1ccncc1)C(=O)c1cn(S(=O)(=O)c2cccc(F)c2)c2ccccc12 | 27.6%
9 | Nc1nc(N)c([N+](=O)[O-])c(=O)[nH]1 | 111%
10 | NC(=O)N/N=C/c1ccc(Br)o1 | 108%
11 | COc1ccc(C2CC(c3cccc(Nc4ccnc5cc(Cl)ccc45)c3)=NN2C=O)cc1 (stereo unspecified) | 23.1%
12 | c1ccc(-n2nnnc2-c2cccc3ccccc23)cc1 | 31.3%
13 | CCCn1cnc2c1c(=O)n(CCCCC(C)=O)c(=O)n2C | 114%
14 | O=C(/C=C/c1cccnc1)NCCCCC1CCCN(C(=O)c2ccccc2)C1 (stereo unspecified) | 43.9%
15 | CCC(C)CC(C)C(=O)c1c(O)ccn(O)c1=O (stereo unspecified) | 34.2%
16 | CC/C=C\C=C/C(=O)N/C=C/CC1Cc2cccc(O)c2C(=O)O1 (stereo unspecified) | 42.1%
17 | COC(=O)CC1=C(C)/C(=C/c2[nH]c(-c3ccc[nH]3)cc2OC)N=C1C | 10.2%
18 | CCC(c1ccccc1)c1noc(CCN(CC)CC)n1 (stereo unspecified) | 105%

Row | SMILES | growth
19 | CCCCCCCC/C=C/CCCCCCCC1=NC(C)(C)CN1CC(C)O (stereo unspecified) | 6.06% (active)
20 | N#CCCCCCn1c2ccccc2c2c3c(c4c5ccccc5[nH]c4c21)C(=O)N(O)C3=O | 4.16% (active)
21 | COc1ccc(-c2nn(-c3ccccc3)cc2/C=C2\SC(=S)N(CCc3ccc(O)cc3)C2=O)cc1 | 81.5%
22 | C/C(=N/N=C(N)N)c1ccc(Cl)cc1 | 93.2%
23 | COc1ccc(-c2noc(N)c2-c2cc(OC)c3c(c2)OCO3)cc1 | 23.9%
24 | COc1ccc(-c2c(-c3cc(OC)c(OC)c(OC)c3)noc2N)cc1 | 7.28% (active)
25 | Cc1nn(-c2ccc(Br)cc2)c2nc3c(nc12)C(=O)C(=O)c1ccccc1-3 | 103%
26 | CCN(CC)c1ccc(C(O)C2=CC(=O)c3ccccc3C2=O)cc1 (stereo unspecified) | 1.59% (active)
27 | CCCCCCCCCCCCCCCCN=C(CC(=O)O)C(=O)O | 100%
28 | OC(CCC(O)(c1ccccc1)c1ccccc1)(c1ccccc1)c1ccccc1 | 75%
29 | Cc1cc(C)n2nc(SCC(=O)Nc3sc4c(c3C(N)=O)CCC4)nc2n1 | 114%
30 | C=Cc1nn2c(CCC(=O)c3nc4ccccc4[nH]3)nnc2s1 | 97.7%
31 | COc1ccc(Nc2nccc(N3CCN(c4c5ccc(Cl)cc5nc5ccc(OC)cc45)CC3)n2)cc1 | 73.9%
32 | NNC(=O)C1CC2c3ccccc3C1c1ccccc12 (stereo unspecified) | 115%
33 | COc1ccc2c(c1)C(=O)/C(=C/c1cccc(OCC(=O)c3ccccc3)c1)CC2 | 91.5%
34 | CN=C(NC)N/N=C(C)\C=N\NC(=NC)NC | 104%
35 | O=Cc1c[nH]c2ccc(NC(=O)OCc3ccccc3)cc12 | 123%
36 | COc1ccc(-c2nnc(COc3ccc(NC(=O)Nc4cc(C(F)(F)F)cc(C(F)(F)F)c4)cc3F)o2)cc1 | 0.401% (active)
